5 molecules from PubChem BioAssay can be followed below.

Test [1] in a line: binders of probe aFSTL3 on microarray, primary screen, stem cell growth factor project, biochemical, small-molecule microarray, fluorescence 635/667 (AID 1064).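 Note: measures binding of the biotinylated anti-FSTL3 antibody to printed compounds.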 As to conditions: higher = more signal.
A short description of test [2]: binders from COS7 lysate, DM2A8 probe, primary screen, torsin A project, cell lysate, small-molecule microarray, fluorescence 635/667 (AID 1065). The following applies: higher = more signal, COS7 lysate expressing mutant human TOR1A.
The nature of test [3]: binders of probe aFGF2 on microarray, primary screen, stem cell growth factor project, biochemical, small-molecule microarray, fluorescence 635/667 (AID 1067).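 Note: measures binding of biotinylated aFGF2 protein to printed compounds on slides; z-score merges feature fluorescence and signal-to-noise across triplicate slides.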 As to conditions: higher = more signal.
Test [4] is described as follows: binders of probe aFGF10 on microarray, primary screen, stem cell growth factor project, biochemical, small-molecule microarray, fluorescence 635/667 (AID 1071).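 Note: score merges 667 nm spot intensity and signal to noise from triplicate slides.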 As to conditions: higher = more signal.
For test [5], the target named is Neurogenic locus notch homolog protein 2 (Homo sapiens) (UniProt Q04721). Briefly: Notch2 binders on small-molecule microarrays, primary screen, biochemical, small-molecule microarray, 635 nm fluorescence, stem cell growth factors (AID 1073). As to conditions: Notch2 binding, higher = more signal.
The target of test [6] is Pro-neuregulin-1, membrane-bound isoform (Homo sapiens) (UniProt Q02297). The test can be described thus: NRG1 binders on small-molecule microarrays, primary screen, psychiatric disease protein project, biochemical, small-molecule microarray, fluorescence 635/667 (AID 1075).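 Note: score combines 667 nm spot fluorescence with signal to noise.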 As to conditions: NRG1 binding, 635 nm fluorescence, higher = more signal.
Test [7] deals with Neuregulin-1 EGF-like domain. Briefly: binders of neuregulin-1 EGF-like domain, primary screen, biochemical, small-molecule microarray, 635 nm fluorescence (AID 1081).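 Note: binding of the protein to compounds printed on small-molecule microarray slides.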 The following applies: small-molecule microarray binding, higher = more signal.
Test [8] is described as follows: FRG1 promoter luciferase signal modulators, primary screen, FRG1 inhibition for FSHD, cell-based, C2C12 myotubes, firefly/Renilla luciferase, luminescence (AID 1084). As to conditions: higher = more signal, called active from +8 up or from −8 down.
Test [9] is described as follows: binders of probe aFST on microarray, primary screen, stem cell growth factor project, biochemical, small-molecule microarray, fluorescence 635/667 (AID 1086).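 Note: score merges 667 nm fluorescence with signal-to-noise of each printed compound spot.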 As to conditions: higher = more signal.
Test [10] in a line: binders of probe aHhip on microarray, primary screen, stem cell growth factor project, biochemical, small-molecule microarray, fluorescence 635/667 (AID 1087).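 Note: score merges spot fluorescence at 667nm with spot signal to noise ratio.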 The following applies: higher = more signal.
Test [11] has as its system PRMT1 (protein arginine N-methyltransferase 1). Briefly: PRMT1 binders on small-molecule microarrays, primary screen, biochemical, small-molecule microarray, 635 nm fluorescence (AID 1088).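 Note: binding of Prmt1 protein to compounds spotted on small-molecule microarray slides.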 As to conditions: small-molecule microarray binding, higher = more signal.
A short description of test [12]: yeast growth modulation, basal conditions, primary screen, YJM789 clinical isolate, OD600, 24 h (AID 1089).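 Note: growth of clinical yeast isolate S. cerevisiae YJM 789 seeded 1000 cells per well; test concentration not given here.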 As to conditions: S. cerevisiae YJM789 growth, higher = more signal, called active from +8 up or from −8 down.
Test [13] can be described thus: fission yeast growth modulation, primary screen, strain 972, OD600, 24 h, no modulator (AID 1090).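 Note: basal condition with compound alone and no growth modifier present; test concentration not given here.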 As to conditions: S. pombe 972 growth, higher = more signal, called active from +8 up or from −8 down.
Test [14] can be described thus: S. cerevisiae growth modulation with rapamycin, primary screen, strain BY4716, OD600, 96 h (AID 1091). Note: test concentration not given here. The following applies: higher = more signal, called active from +8 up or from −8 down.
The target in test [15] is Torsin-1A-interacting protein 2 (Homo sapiens) (UniProt Q8NFQ8). The test can be described thus: LULL1 binders on small-molecule microarray, primary screen, cell lysate, human LULL1 lysate, 635/667 nm fluorescence (AID 1092).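 Note: probe is lysate of COS7 cells overexpressing human LULL1; score merges per-feature 667 nm fluorescence with signal-to-noise.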 The following applies: hLULL1 lysate binding, 635 nm fluorescence, higher = more signal.
Test [16] in a line: E. coli growth modulation, two-sided OD650, primary screen, E. coli filamentation project, strain DRC41, 24 h (AID 1093).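 Note: MC1000 strain lacking acrAB efflux and sulA so SOS filamentation is blocked; test concentration not given here.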 As to conditions: OD650, 24 h, higher = more signal, called active from +8 up or from −8 down.
Test [17] in a line: small-molecule microarray binders of probe aLefty2, primary screen, biochemical, biotinylated probe, 635/667 nm fluorescence (AID 1094).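 Note: score merges spot fluorescence near 667 nm with spot signal-to-noise ratio.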 The following applies: higher = more signal.
In test [18] the test system is Noggin (protein binding on small-molecule microarray). The test can be described thus: Noggin binders on small-molecule microarray, primary screen, biochemical, 635/667 nm fluorescence (AID 1095).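 Note: score merges 667 nm feature fluorescence with signal to noise over triplicate slides.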 As to conditions: 635 nm fluorescence, higher = more signal.
Test [19] addresses Neurogenic locus notch homolog protein 3 (Homo sapiens) (UniProt Q9UM47). Briefly: NOTCH3 binders on small-molecule microarray, primary screen, biochemical, 635/667 nm fluorescence (AID 1096). The following applies: NOTCH3 binding, 635 nm fluorescence, higher = more signal.
Test [20] is described as follows: small-molecule microarray binders of probe aEGFR, primary screen, biochemical, biotinylated probe, 635/667 nm fluorescence (AID 1097).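 Note: probe is a biotinylated anti-EGFR antibody binding compounds printed on slides; score combines fluorescence near 667 nm and signal to noise of each spot.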 The following applies: higher = more signal.

The source made the active and inactive calls.

Torsin-1A-interacting protein 2 (Homo sapiens), sequence (Q8NFQ8 whole entry, looked up): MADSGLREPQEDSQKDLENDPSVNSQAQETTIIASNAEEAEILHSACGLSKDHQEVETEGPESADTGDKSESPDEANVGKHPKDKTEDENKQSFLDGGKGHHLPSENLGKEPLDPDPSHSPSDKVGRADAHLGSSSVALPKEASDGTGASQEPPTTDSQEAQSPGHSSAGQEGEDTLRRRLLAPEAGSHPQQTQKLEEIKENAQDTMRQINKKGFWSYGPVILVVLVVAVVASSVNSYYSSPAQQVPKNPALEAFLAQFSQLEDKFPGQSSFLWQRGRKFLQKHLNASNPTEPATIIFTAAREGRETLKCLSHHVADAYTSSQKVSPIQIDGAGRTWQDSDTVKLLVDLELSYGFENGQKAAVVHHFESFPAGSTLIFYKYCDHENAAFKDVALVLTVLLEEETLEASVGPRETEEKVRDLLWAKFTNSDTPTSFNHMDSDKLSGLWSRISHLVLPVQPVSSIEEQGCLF
Neurogenic locus notch homolog protein 3 (Homo sapiens), sequence (Q9UM47 whole entry, looked up): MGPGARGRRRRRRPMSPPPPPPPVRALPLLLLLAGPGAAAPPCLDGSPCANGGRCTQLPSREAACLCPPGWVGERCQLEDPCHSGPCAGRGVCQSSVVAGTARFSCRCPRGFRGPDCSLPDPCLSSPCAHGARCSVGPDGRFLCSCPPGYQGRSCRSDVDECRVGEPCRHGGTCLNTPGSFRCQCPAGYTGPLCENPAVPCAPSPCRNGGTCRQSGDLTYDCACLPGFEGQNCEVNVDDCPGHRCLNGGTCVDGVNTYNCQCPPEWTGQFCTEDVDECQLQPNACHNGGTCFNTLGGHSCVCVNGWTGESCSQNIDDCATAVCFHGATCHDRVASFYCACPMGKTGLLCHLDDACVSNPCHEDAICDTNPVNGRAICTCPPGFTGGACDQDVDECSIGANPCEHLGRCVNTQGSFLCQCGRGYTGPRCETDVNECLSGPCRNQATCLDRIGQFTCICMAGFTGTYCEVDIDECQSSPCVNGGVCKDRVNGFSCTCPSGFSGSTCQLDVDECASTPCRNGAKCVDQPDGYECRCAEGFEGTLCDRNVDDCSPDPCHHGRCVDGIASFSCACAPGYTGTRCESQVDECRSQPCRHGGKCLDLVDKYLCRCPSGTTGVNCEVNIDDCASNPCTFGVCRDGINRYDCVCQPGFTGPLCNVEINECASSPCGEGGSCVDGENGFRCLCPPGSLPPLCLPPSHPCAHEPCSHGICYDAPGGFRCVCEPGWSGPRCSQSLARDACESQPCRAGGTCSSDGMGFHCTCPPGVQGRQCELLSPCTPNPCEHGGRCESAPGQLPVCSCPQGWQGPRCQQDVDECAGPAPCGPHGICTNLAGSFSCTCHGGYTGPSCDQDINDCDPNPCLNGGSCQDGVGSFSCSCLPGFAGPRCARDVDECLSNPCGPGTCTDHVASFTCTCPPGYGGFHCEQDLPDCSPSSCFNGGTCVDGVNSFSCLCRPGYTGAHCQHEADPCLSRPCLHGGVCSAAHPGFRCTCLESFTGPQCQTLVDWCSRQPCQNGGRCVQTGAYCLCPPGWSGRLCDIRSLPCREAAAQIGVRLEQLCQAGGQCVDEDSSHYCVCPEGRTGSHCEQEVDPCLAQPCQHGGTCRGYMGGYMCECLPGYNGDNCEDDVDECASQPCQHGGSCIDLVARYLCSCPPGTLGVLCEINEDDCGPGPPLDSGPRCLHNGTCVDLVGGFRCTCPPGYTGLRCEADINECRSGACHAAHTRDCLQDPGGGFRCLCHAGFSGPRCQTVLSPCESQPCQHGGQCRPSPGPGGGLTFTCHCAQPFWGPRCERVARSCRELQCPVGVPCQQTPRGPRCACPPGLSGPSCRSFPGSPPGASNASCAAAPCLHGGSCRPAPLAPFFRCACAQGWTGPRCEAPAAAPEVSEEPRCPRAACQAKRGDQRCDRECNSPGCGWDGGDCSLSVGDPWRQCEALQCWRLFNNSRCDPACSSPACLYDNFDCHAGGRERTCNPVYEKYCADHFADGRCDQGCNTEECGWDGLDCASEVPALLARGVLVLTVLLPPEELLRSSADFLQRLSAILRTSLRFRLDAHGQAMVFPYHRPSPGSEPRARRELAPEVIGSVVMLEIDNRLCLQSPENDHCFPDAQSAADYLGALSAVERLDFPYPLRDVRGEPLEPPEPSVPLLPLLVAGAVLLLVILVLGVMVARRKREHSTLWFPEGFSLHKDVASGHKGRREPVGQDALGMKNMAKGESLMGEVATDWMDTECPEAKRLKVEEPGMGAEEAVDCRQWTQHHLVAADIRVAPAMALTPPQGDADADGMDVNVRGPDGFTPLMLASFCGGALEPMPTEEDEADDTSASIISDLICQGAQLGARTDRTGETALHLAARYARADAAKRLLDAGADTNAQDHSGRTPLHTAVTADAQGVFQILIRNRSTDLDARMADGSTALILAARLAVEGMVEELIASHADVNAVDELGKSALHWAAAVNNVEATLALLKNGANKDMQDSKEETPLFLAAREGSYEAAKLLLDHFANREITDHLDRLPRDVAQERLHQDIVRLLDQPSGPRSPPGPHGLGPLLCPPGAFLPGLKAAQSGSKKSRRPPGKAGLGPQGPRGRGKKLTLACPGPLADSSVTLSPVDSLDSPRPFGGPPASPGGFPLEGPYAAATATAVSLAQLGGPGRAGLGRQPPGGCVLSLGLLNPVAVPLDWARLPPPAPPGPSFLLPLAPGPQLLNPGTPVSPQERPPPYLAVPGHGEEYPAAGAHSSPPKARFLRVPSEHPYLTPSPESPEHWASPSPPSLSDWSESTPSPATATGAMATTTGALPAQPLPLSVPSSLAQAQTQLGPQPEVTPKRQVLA
Pro-neuregulin-1, membrane-bound isoform (Homo sapiens), sequence (Q02297 whole entry, looked up, the tested form may be a part, canonical isoform): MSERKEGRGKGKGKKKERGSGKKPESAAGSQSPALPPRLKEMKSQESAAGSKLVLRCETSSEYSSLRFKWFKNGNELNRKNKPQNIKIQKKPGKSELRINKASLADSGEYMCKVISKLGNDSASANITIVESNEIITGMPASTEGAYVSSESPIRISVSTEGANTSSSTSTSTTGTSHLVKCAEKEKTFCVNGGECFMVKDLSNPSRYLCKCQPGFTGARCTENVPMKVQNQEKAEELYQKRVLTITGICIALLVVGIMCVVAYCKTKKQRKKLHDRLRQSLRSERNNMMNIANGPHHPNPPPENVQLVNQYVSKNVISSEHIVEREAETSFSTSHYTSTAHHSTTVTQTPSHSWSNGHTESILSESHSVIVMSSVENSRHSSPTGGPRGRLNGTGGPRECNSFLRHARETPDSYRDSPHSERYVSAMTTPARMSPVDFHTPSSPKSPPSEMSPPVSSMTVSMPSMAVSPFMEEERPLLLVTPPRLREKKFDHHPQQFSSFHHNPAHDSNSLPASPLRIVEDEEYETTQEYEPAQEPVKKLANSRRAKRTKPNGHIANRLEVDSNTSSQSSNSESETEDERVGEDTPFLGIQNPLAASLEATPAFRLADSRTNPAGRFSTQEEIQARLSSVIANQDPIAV

For `O=C(NCCN1CCOCC1)[C@@H]1c2ccccc2C(=O)N(Cc2ccc(OC(F)(F)F)cc2)[C@H]1c1ccc(CO)cc1`, the composite z-score in test [1] is 0.224; in test [2], 0.751; in test [3], -0.0531; in [4], -0.315; in [5], 0.0161; in test [6] it was -0.181. Further, the composite z-score was 0.569 in test [7]; -0.236 in test [9]; -0.0645 in test [10]; 1.19 in test [11]; 3.09 in test [15]; -0.0766 in test [17]. The composite z-score is 0.0807 in test [18], -0.0807 in [19] and -0.126 in test [20]. The z-score in [8] was -1.39 (inactive); in test [12], -1.58 (inactive); in test [13], -0.748 (inactive); in test [14], -0.846 (inactive); in [16] it was 0.0461 (inactive).

On to `COC(=O)[C@@]1(Cc2ccc(F)cc2)[C@H]2c3cc(C(=O)N4CCCC4)n(Cc4ccccn4)c3C[C@H]2CN1C(=O)c1ccccc1`, for which the composite z-score is 0.116 in test [1]; -0.89 in [2]; 0.272 in test [3]; 1.22 in test [4]; 1.71 in test [5]; 1.29 in test [6]. The composite z-score amounted to 1.4 in [7]; 0.987 in test [9]; 0.685 in [10]; 0.159 in test [11]; 3.32 in [15]; 0.361 in test [17]. Besides, the values for the composite z-score in test [18], in test [19] and in test [20] were -0.108, 0.841 and 0.33, respectively. Besides, the z-score in [8] was 0.755 (inactive); in test [12], 0.269 (inactive); in [13], -0.289 (inactive); in [14] it was 0.856 (inactive); in test [16] it was -1.76 (inactive).

With `COc1ccc([Si](C)(C)[C@@H]2[C@@H](CC(=O)N3Cc4ccccc4C[C@H]3CO)O[C@]3(C(=O)N(Cc4cccc(N5CCOC5=O)c4)c4ccccc43)[C@H]2C)cc1`, the composite z-score in test [1] was -0.38; in test [2], 0.671; in test [3], -0.0264; in [4], 0.147; in [5], 0.331; in [6], 0.309. The composite z-score in test [7] is 0.876; in test [9], 0.0495; in test [10], -0.0618; in [11], 1.56; in test [15], 1.15; in [17] it was -0.121. The values for the composite z-score in test [18], in test [19] and in test [20] were 1.42, 1.12 and -0.0972, respectively. The z-score in test [8] was -1.64 (inactive); in test [12], -1.45 (inactive); in test [13] it was 0.837 (inactive); in [14], 1.77 (inactive); in test [16] it was 0.742 (inactive).

Consider `COC(=O)c1cccc([C@H]2OC(=CC(=O)OC(C)C)C[C@@H](c3cccc(C(=O)OC)c3)O2)c1`, for which the composite z-score in test [1] is -0.3; in test [2], 2.67; in test [3], 0.357; in [4], 1.14; in test [5], 1.08; in test [6] it was 1.4. Moreover, the composite z-score in test [7] was 1.12; in [9], 0.902; in test [10], -0.289; in [11] it was 1.55; in test [15], 3.6; in test [17] it was 0.272. The composite z-score in [18] came out at 1.22; in test [19], 0.974; in test [20], 0.0297. The z-score was 0.946 (inactive) in test [8]; -0.132 (inactive) in [12]; -2.24 (inactive) in [13]; -1.39 (inactive) in test [14]; -0.259 (inactive) in test [16].

`COC(=O)[C@]1(Cc2ccccc2)N=C(c2ccc(OCCCO)cc2)O[C@@H]1c1ccccc1CN=[N+]=[N-]`: the composite z-score in test [1] was 0.278; in test [2], -0.235; in test [3], -0.0266; in test [4], -0.214; in test [5], 0.582; in test [6], 0.718. In addition, the composite z-score in [7] is 1.29; in [9] it was 0.693; in [10], -0.134; in test [11], 1.56; in test [15] it was 2.34; in test [17], 0.0647. In addition, the values for the composite z-score in [18], in test [19] and in [20] were 0.615, 0.399 and -0.0967, respectively. Besides, the z-score was 1.48 (inactive) in test [8]; 0.738 (inactive) in test [12]; 0.237 (inactive) in [13]; 34.8 (active) in test [14]; -0.156 (inactive) in test [16].
